Reference: PubChem BioAssay (EPA / NIEHS)
The source made the active and inactive calls. How the source made its calls: active means hit-call score of the fitted dose curve at least 0.9, where 1 is the maximum; inactive means score below 0.9.

Columns and labels:
Settings in all cases: mRNA level, 48 h; actives raise or lower the signal
[1] = read-out: Fatty acid synthase (Homo sapiens) (UniProt P49327); assay: LTEA_HepaRG_FASN: Life Technologies and Expression Analysis (LTEA) Assay for Fatty Acid Synthase (FASN) using HepaRG (AID 2283448)
Method in brief: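 Differentiated human HepaRG cells were exposed for 48 h in serum-free induction medium to eight half-log concentrations up to 100 uM in 0.5% DMSO, in duplicate. FASN mRNA was quantified by TaqMan qRT-PCR, normalized to ACTB/GAPDH/POLR2A, and fitted bidirectionally against DMSO.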

[2] = read-out: Cyclin D2 (CCND2), CCND2 (gene 894); assay: LTEA_HepaRG_CCND2: Life Technologies and Expression Analysis (LTEA) Assay for Cyclin D2 (CCND2) using HepaRG (AID 2283449);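 further: CCND2 transcript measured by TaqMan qRT-PCR and normalised to three housekeeping genes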
Method in brief: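 Chemicals in 0.5% DMSO, eight half-log concentrations from 100 uM top, were applied in duplicate for 48 h to human HepaRG cells in serum-free induction medium. CCND2 mRNA by TaqMan qRT-PCR, normalised to ACTB/GAPDH/POLR2A; bidirectional fit versus DMSO.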

[3] = read-out: Cyclin Dependent Kinase Inhibitor 1A (CDKN1A), CDKN1A (gene 1026); assay: LTEA_HepaRG_CDKN1A: Life Technologies and Expression Analysis (LTEA) Assay for Cyclin Dependent Kinase Inhibitor 1A (CDKN1A) using HepaRG (AID 2283450)
Method in brief: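 Read-out is CDKN1A mRNA by TaqMan qRT-PCR, normalized to three housekeeping genes and fitted in both directions against the DMSO baseline. Human HepaRG cells were treated 48 h with test chemicals up to 100 uM in half-log steps, 0.5% DMSO.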

[4] = read-out: Cyclin D1 (CCND1), CCND1 (gene 595); assay: LTEA_HepaRG_CCND1: Life Technologies and Expression Analysis (LTEA) Assay for Cyclin D1 (CCND1) using HepaRG (AID 2283451);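 on AC50: TaqMan qRT-PCR transcript level normalised to ACTB GAPDH and POLR2A housekeeping genes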
Method in brief: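 HepaRG plated 48 h, medium switched to serum-free induction medium, chemicals added in duplicate (top 100 uM, half-log steps, 0.5% DMSO) for 48 h, cells lysed, RNA measured by TaqMan qRT-PCR.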

[5] = read-out: catalase (CAT), CAT (gene 847); assay: LTEA_HepaRG_CAT: Life Technologies and Expression Analysis (LTEA) Assay for catalase (CAT) using HepaRG (AID 2283452);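 on AC50: TaqMan qRT-PCR signal normalized to ACTB GAPDH and POLR2A housekeeping genes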
Method in brief: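 HepaRG cells in serum-free induction medium, 0.5% DMSO vehicle, exposed 48 h in duplicate over 8 half-log concentrations from 100 uM. CAT mRNA measured by qRT-PCR, normalized to ACTB, GAPDH, POLR2A; bidirectional fit versus DMSO.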

[6] = read-out: Cytochrome P450 (CYP1A1), CYP1A1 (gene 1543); assay: LTEA_HepaRG_CYP1A1: Life Technologies and Expression Analysis (LTEA) Assay for Cytochrome P450 (CYP1A1) using HepaRG (AID 2283454)
Method in brief: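 HepaRG, 48 h post-plating switched to serum-free induction medium; 8-pt conc-response (top 100 uM, half-log, 0.5% DMSO), duplicates, 48 h. Lysis in RLT, TaqMan qRT-PCR for CYP1A1; gain or loss vs DMSO.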

[7] = read-out: CFLAR gene, CFLAR (gene 8837); assay: LTEA_HepaRG_CFLAR: Life Technologies and Expression Analysis (LTEA) Assay for CFLAR gene using HepaRG (AID 2283455)
Method in brief: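 Differentiated HepaRG cells in serum-free induction medium were exposed 48 h in duplicate to eight half-log concentrations up to 100 uM in 0.5% DMSO; mRNA measured by TaqMan qRT-PCR, normalized to ACTB, GAPDH, POLR2A; bidirectional fitting versus DMSO.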

[8] = read-out: Forkhead box O1 (FOXO1), FOXO1 (gene 2308); assay: LTEA_HepaRG_FOXO1: Life Technologies and Expression Analysis (LTEA) Assay for Forkhead box O1 (FOXO1) using HepaRG (AID 2283456)
Method in brief: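 Differentiated HepaRG cells, in serum-free induction medium with 0.5% DMSO, exposed 48 h in duplicate to 8-point half-log series from 100 uM. FOXO1 mRNA measured by TaqMan qRT-PCR, normalized to ACTB, GAPDH, POLR2A; bidirectional fit versus DMSO.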

[9] = read-out: growth arrest and DNA damage 45 (GADD45A), GADD45A (gene 1647); assay: LTEA_HepaRG_GADD45A: Life Technologies and Expression Analysis (LTEA) Assay for growth arrest and DNA damage 45 (GADD45A) using HepaRG (AID 2283458)
Method in brief: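 Differentiated HepaRG cells were exposed in duplicate for 48 h in serum-free induction medium to 8-point half-log concentrations up to 100 uM in 0.5% DMSO. GADD45A mRNA was measured by TaqMan qRT-PCR, normalized to ACTB, GAPDH and POLR2A, with bidirectional fitting versus DMSO.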

[10] = read-out: Forkhead box O3 (FOXO3), FOXO3 (gene 2309); assay: LTEA_HepaRG_FOXO3: Life Technologies and Expression Analysis (LTEA) Assay for Forkhead box O3 (FOXO3) using HepaRG (AID 2283459)
Method in brief: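 Differentiated human HepaRG cells, 48 h post-plating, exposed in duplicate for 48 h in serum-free induction medium; 8-point half-log series from 100 uM in 0.5% DMSO. FOXO3 mRNA by TaqMan qRT-PCR, normalized to ACTB/GAPDH/POLR2A; bidirectional fit versus DMSO.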

[11] = read-out: ABC Transporter (ABCB1), ABCB1 (gene 5243); assay: LTEA_HepaRG_ABCB1: Life Technologies and Expression Analysis (LTEA) Assay for ABC Transporter (ABCB1) using HepaRG (AID 2283460)
Method in brief: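 HepaRG cells exposed in duplicate for 48 h in serum-free induction medium to eight half-log concentrations up to 100 uM in 0.5% DMSO. ABCB1 mRNA quantified by qRT-PCR, normalised to ACTB, GAPDH and POLR2A; fitted bidirectionally versus DMSO.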

[12] = read-out: ABC Transporter (ABCC3), ABCC3 (gene 8714); assay: LTEA_HepaRG_ABCC3: Life Technologies and Expression Analysis (LTEA) Assay for ABC Transporter (ABCC3) using HepaRG (AID 2283462)
Method in brief: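 Human HepaRG, 48 h dosing, 8-pt half-log series from 100 uM, 0.5% DMSO vehicle, duplicates. ABCC3 mRNA by TaqMan qRT-PCR, housekeeping-normalized; bidirectional curve fit vs DMSO.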

[13] = read-out: ABC Transporter (ABCB11), ABCB11 (gene 8647); assay: LTEA_HepaRG_ABCB11: Life Technologies and Expression Analysis (LTEA) Assay for ABC Transporter (ABCB11) using HepaRG (AID 2283463)
Method in brief: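 Differentiated human HepaRG cells in serum-free induction medium, dosed in duplicate for 48 h. Eight-point half-log series from 100 uM in 0.5% DMSO; ABCB11 mRNA by qRT-PCR, normalized to ACTB, GAPDH, POLR2A, fitted bidirectionally versus DMSO.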

[14] = read-out: ABC Transporter (ABCC2), ABCC2 (gene 1244); assay: LTEA_HepaRG_ABCC2: Life Technologies and Expression Analysis (LTEA) Assay for ABC Transporter (ABCC2) using HepaRG (AID 2283464)
Method in brief: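 HepaRG, 48 h post-plating; serum-free induction medium; cpd 8-pt, 100 uM top, half-log, 0.5% DMSO, duplicate, 48 h. Readout: ABCC2 mRNA by qRT-PCR, norm. ACTB/GAPDH/POLR2A. Bidirectional fit vs DMSO baseline.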

[15] = read-out: Broad substrate specificity ATP-binding cassette transporter ABCG2 (Homo sapiens) (UniProt Q9UNQ0); assay: LTEA_HepaRG_ABCG2: Life Technologies and Expression Analysis (LTEA) Assay for ABC Transporter (ABCG2) using HepaRG (AID 2283465)
Method in brief: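 Differentiated HepaRG cells were exposed for 48 h in serum-free induction medium to 8 half-log concentrations, top 100 uM, in 0.5% DMSO. ABCG2 mRNA was measured by qRT-PCR, normalized to ACTB, GAPDH and POLR2A, with bidirectional fitting versus DMSO.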

[16] = read-out: ATP-citrate lyase (ACLY), ACLY (gene 47); assay: LTEA_HepaRG_ACLY: Life Technologies and Expression Analysis (LTEA) Assay for ATP-citrate lyase (ACLY) using HepaRG (AID 2283466)
Method in brief: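 Differentiated HepaRG cells exposed 48 h in serum-free induction medium to eight half-log concentrations up to 100 uM in 0.5% DMSO, duplicates. Transcript measured by Fluidigm TaqMan qRT-PCR, normalized to ACTB, GAPDH, POLR2A; bidirectional fit versus DMSO.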

[17] = read-out: Peroxisomal acyl-coenzyme A oxidase 1 (ACOX1) gene, ACOX1 (gene 51); assay: LTEA_HepaRG_ACOX1: Life Technologies and Expression Analysis (LTEA) Assay for Peroxisomal acyl-coenzyme A oxidase 1 (ACOX1) gene using HepaRG (AID 2283467)
Method in brief: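 HepaRG cells, plated 48 h then switched to serum-free induction medium, were exposed in duplicate for 48 h to 8-point half-log concentrations up to 100 uM in 0.5% DMSO. ACOX1 mRNA was measured by qRT-PCR, normalized to ACTB/GAPDH/POLR2A, and fitted bidirectionally versus DMSO.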

[18] = read-out: flavin-containing dimethylaniline monooxygenases 3 (FMO3), FMO3 (gene 2328); assay: LTEA_HepaRG_FMO3: Life Technologies and Expression Analysis (LTEA) Assay for flavin-containing dimethylaniline monooxygenases 3 (FMO3) using HepaRG (AID 2283453)
Method in brief: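 HepaRG, 48 h exposure, 8-pt half-log series from 100 uM, 0.5% DMSO vehicle, duplicates; FMO3 transcript by Fluidigm TaqMan qRT-PCR, housekeeping-normalized; gain/loss fit vs DMSO.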

Measured: AC50

Chain of Fatty acid synthase (Homo sapiens) (P49327 whole entry, looked up): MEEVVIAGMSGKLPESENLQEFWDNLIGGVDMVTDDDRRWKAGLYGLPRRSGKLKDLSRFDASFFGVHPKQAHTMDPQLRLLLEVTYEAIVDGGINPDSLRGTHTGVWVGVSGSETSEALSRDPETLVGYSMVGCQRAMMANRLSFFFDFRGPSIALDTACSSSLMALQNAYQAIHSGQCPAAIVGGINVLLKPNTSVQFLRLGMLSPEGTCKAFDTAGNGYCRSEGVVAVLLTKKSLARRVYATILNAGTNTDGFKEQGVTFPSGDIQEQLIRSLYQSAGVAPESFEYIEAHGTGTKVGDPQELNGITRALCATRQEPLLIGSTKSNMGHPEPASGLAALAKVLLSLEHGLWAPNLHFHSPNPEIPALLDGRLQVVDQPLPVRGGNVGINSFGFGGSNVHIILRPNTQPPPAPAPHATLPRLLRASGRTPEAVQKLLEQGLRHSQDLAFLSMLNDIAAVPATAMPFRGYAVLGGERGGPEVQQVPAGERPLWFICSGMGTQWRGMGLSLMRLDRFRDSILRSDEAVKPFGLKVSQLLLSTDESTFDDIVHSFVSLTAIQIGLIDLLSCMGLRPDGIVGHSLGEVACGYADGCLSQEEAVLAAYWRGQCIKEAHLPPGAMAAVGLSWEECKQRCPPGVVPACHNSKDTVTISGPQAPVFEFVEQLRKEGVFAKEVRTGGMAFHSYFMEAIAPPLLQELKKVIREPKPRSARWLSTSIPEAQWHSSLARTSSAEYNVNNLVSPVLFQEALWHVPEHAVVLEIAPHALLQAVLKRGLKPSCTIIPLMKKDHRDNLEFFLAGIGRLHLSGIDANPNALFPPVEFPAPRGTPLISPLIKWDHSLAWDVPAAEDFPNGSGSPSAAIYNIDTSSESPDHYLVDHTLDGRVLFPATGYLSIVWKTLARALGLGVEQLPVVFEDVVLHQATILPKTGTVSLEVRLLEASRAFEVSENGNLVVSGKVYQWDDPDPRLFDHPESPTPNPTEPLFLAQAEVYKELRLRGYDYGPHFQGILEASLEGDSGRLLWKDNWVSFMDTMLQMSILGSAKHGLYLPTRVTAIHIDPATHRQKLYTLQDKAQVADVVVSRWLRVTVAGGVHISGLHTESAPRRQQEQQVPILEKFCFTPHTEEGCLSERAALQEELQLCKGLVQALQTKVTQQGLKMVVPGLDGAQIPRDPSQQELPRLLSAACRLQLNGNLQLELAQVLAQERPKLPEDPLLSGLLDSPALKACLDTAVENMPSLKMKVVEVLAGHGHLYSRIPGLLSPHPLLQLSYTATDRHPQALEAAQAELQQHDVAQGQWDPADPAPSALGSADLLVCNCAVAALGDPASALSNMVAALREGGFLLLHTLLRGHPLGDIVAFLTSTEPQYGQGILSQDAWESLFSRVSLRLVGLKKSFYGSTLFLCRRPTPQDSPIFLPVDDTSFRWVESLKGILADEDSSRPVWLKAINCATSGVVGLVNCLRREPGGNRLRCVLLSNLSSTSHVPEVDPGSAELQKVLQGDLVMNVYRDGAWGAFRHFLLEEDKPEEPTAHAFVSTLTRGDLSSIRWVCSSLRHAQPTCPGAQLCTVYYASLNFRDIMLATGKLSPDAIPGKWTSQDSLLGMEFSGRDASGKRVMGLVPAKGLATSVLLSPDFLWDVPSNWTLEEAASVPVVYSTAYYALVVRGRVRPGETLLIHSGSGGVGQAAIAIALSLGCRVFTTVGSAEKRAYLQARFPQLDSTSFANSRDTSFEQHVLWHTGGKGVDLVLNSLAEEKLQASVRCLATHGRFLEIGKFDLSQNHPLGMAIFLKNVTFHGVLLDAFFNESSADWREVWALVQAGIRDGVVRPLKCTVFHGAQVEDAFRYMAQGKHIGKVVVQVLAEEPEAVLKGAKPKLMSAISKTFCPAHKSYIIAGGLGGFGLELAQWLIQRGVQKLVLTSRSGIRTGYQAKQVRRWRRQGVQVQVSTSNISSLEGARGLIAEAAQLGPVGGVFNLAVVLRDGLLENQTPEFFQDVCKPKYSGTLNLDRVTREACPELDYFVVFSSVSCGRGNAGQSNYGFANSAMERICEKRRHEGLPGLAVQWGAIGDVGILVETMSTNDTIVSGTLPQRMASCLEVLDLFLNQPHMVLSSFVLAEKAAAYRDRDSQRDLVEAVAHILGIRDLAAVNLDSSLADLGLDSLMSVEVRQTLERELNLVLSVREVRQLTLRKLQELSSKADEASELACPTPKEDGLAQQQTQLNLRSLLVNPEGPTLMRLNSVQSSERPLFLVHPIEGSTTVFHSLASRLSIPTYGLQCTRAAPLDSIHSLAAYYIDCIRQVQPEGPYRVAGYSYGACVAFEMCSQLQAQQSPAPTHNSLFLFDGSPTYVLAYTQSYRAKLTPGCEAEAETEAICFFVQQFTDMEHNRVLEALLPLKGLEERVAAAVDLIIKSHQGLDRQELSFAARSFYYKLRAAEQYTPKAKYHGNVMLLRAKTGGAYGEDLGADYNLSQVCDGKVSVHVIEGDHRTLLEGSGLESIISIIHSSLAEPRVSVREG
Chain of Broad substrate specificity ATP-binding cassette transporter ABCG2 (Homo sapiens) (Q9UNQ0 whole entry, looked up): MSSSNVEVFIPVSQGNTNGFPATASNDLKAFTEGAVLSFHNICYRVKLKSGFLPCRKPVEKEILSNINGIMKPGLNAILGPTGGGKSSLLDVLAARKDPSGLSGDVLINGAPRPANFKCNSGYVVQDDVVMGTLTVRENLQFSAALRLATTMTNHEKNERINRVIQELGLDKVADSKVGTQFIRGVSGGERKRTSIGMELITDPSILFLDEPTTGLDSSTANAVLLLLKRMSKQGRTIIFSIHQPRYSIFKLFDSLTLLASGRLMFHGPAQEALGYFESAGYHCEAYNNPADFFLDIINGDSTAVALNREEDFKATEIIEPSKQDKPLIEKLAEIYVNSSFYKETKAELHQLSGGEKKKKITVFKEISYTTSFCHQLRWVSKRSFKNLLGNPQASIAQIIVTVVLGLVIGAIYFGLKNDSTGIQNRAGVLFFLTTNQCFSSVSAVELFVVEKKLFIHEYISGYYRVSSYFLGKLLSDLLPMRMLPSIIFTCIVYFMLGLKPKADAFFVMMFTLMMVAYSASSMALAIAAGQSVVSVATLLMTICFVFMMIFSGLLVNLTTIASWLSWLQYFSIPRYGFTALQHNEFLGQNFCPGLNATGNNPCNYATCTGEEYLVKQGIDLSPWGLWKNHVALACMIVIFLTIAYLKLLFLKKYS

CC#C[C@]1(O)CC[C@H]2[C@@H]3CCC4=CC(=O)CCC4=C3[C@@H](c3ccc(N(C)C)cc3)C[C@@]21C
active: [1] 4.54 µM | [3] 39.2 µM | [4] 86.2 µM | [5] 34.2 µM | [6] 50 µM | [8] 3.33 µM | [9] 72.6 µM | [10] 91.2 µM | [11] 26.9 µM | [13] 24.7 µM | [14] 2.42 µM | [15] 29.8 µM | [16] 79.1 µM
inactive: [2] | [7] | [12] | [17]

CCc1ccc(CCOc2ccc(CC3SC(=O)NC3=O)cc2)nc1 (configuration not stated)
active: [3] 80.4 µM | [4] 50 µM | [5] 83.4 µM | [6] 50 µM | [9] 50 µM | [11] 11.2 µM | [13] 76.8 µM | [16] 50 µM | [17] 0.718 µM
inactive: [1] | [2] | [7] | [8] | [10] | [12] | [14]

CC[C@H](C)[C@@H](C(=O)O)n1sc2ccccc2c1=O
active: [6] 50 µM
not listed: [15] | [18]
inactive: all other assays above

CCCCCCC(=O)O
active: [6] 59.9 µM
not listed: [15] | [18]
inactive: all other assays above

Oc1cccc(O)c1
not listed: [2]
inactive: all other assays above
